The values below come from PubChem BioAssay.

SMILES strings stand for the structures. The source made the active and inactive calls.
Note: test concentration not given here.

The first test is described as follows: basal MM1S mitochondrial membrane potential changes, profiling panel, cell-based, JC-1 fluorescence, 24 h, 100 nL compound (AID 1170). The conditions noted are these: higher = more signal.
In turn, `CC(C)NC(=O)[C@@]1(C)c2ccccc2C(=O)N(Cc2cc(F)cc(C(F)(F)F)c2)[C@H]1c1ccc(CO)cc1` yielded a z-score of -0.542. Same read-out and setting: the value for `O=C1[C@H]2[C@H]3[C@H](O)[C@H](O)CC(=NO[C@@H]4O[C@H](CO)[C@@H](O)[C@H](O)[C@H]4O)[C@H]3CC[C@H]2C(=O)N1Cc1ccc2c(c1)OCO2` was -1.13; that for `O=C1[C@H]2[C@H]3[C@H](O)[C@H](O)CC(=NOCc4ccccc4)[C@H]3CC[C@H]2C(=O)N1c1cccc(Oc2ccccc2)c1` was -0.721; that for `C[C@H](c1ccccc1)N1C(=O)[C@H]2[C@@H]3C(=CC[C@H]2C1=O)C(=O)[C@H]1O[C@H]1[C@H]3O` was -2.92. Molecule `Cc1cc2c(nc1C)CCCN2CC(C)ON=C1[C@H]2CCn3c(=O)n(-c4ccccc4)c(=O)n3[C@H]2[C@H](O)[C@@H]2O[C@H]12` (some centres undefined) registered a z-score of 0.327.

Molecule `C#CCCCON=C1C[C@@H](O)[C@@H](O)[C@@H]2[C@@H]3C(=O)N([C@@H](C)c4ccccc4)C(=O)[C@@H]3CC[C@H]12` displayed a z-score of -0.53. `CCOC(=O)[C@H](Cc1ccccc1)NC(=O)CCC1CC(OC(=O)NCc2ccc3c(c2)OCO3)CC2(CCCC(COC(=O)NCC(c3ccccc3)c3ccccc3)O2)O1` (some centres undefined) came in with a z-score of -1.95. For the molecule `COCCCNC(=O)[C@@]1(C)c2ccccc2C(=O)N(Cc2ccc(OC(F)(F)F)cc2)[C@H]1c1ccc(CO)cc1`, the z-score was -1.06. The molecule `CC(=O)O[C@H]1C2=C(C(=O)[C@@H]3O[C@@H]31)[C@H]1C(C)O[C@@H]2[C@@]23C(=O)[C@@H]4O[C@@H]4[C@@H](O)C2=CO[C@H](C)[C@@H]13` (some centres undefined) came in with a z-score of -1.05.

Molecule `COCCOC(=O)N1C(=O)[C@@]2(c3cc(C#CCNC(N)=O)ccc31)[C@H](c1ccc(O)cc1)N1[C@H](c3ccccc3)[C@H](c3ccccc3)OC(=O)[C@H]1[C@@H]2C(=O)N1CCCCCCC1` had a z-score of 0.298. Turning to `CC(=O)OC[C@H]1O[C@H](CCON=C(C)CCC(=O)OC[C@H]2O[C@H](C#Cc3ccccc3)C=C[C@@H]2Oc2ccc(C)cc2)C=C[C@@H]1OC(C)=O`, the z-score was -0.738. Molecule `O=C1[C@H]2[C@H]3[C@H](O)[C@H](O)CC(=NOC[C@@H](O)COCc4ccco4)[C@H]3CC[C@H]2C(=O)N1c1cccc(Oc2ccccc2)c1` showed a z-score of -1.2.

`CC(C)(C)N1C(=O)[C@H]2[C@H]3[C@H](O)[C@H](O)CC(=NO[C@@H]4O[C@H](CO)[C@@H](O)[C@H](O)[C@H]4O)[C@@H]3CC[C@H]2C1=O`: the z-score was -1.03.

A short description of another test: A549 lung cancer cell viability effects, profiling panel, resazurin fluorescence, 24 h, PK04 Diversity Set (AID 1171). The note with it: higher = more signal, called active from +8 up or from −8 down. (The colour change of resazurin is a common sign of viable cells or microbes.)
For the molecule `CO[C@H]1COC(=O)[C@@H]2CCCN2C(=O)CC=C[C@@H](C)[C@H](OC)COC(=O)CC=C[C@@H]1C`, the z-score was 0.287 (inactive). In the case of `CC(C)CON=C1C[C@@H](O)[C@@H](O)[C@@H]2[C@@H]3C(=O)N([C@@H](C)c4ccccc4)C(=O)[C@@H]3CC[C@H]12`, the z-score is -0.511 (inactive).

As for `O=C1[C@H]2[C@H]3[C@H](O)[C@H](O)CC(=NOC[C@@H](O)COCc4ccco4)[C@@H]3CC[C@H]2C(=O)N1c1ccc(F)cc1F`, the z-score was 0.24 (inactive). Turning to `CO[C@@H]1COC(=O)CCC[C@@H](C)[C@H](OC)COC(=O)CCC[C@H]1C`, the z-score was 0.183 (inactive).

Take `C=CC[C@@H]1C=C[C@H](ON=C[C@@H](OC)[C@H](C)C=CCC(=O)OC)[C@@H](CO)O1`: the z-score was -0.498 (inactive). The same measure, in the same setting: as for `CCCC[C@@H](O)C1=C(C)C[C@H]2C(=O)N(Cc3ccccc3)C(=O)[C@H]2[C@H]1CO`, the figure is 0.453 (inactive); as for `CC(CCN1CCc2nc(-c3ccccc3)c(-c3ccccc3)cc2C1)=NO[C@H](C)c1cn([C@@H]2COC[C@H]2O)nn1`, -0.579 (inactive); as for `CC(C)[C@H](NC(=O)OC(C)(C)C)[C@@H](O)CC(=O)OC(C)(C)C`, -1.54 (inactive). For the molecule `CCOC(=O)C[C@H]1[C@H](OC(=O)c2ccc(C(=O)c3ccccc3)cc2)[C@@H](NC(=O)c2ccc(-c3ccccc3)cc2)c2cc(OCCCO)ccc2N1C(=O)c1ccc2ccccc2n1`, the z-score was 0.336 (inactive). For the molecule `CCCNC(=O)OC[C@H]1O[C@H](CCON=C[C@@H](OC)[C@H](C)C=CCC(=O)OC)C=C[C@@H]1Oc1ccc(OC)cc1`, the z-score is 1.2 (inactive). On to `CCOC(=O)CCN1C(=O)[C@H]2[C@H]3[C@H](O)[C@H](O)CC(=NNC(=O)OCc4ccc(OC)cc4)[C@@H]3CC[C@H]2C1=O`, for which the z-score was -0.807 (inactive). The same measure, in the same setting: as for `COc1ccc(O[C@H]2C=C[C@@H](c3ccccc3)O[C@@H]2COC(=O)CCC(C)=NOC[C@@H](C)[C@H](OCc2ccccc2)C(C)C)cc1`, the figure is 1 (inactive). Take `O=C1[C@H]2[C@H]3[C@H](O)[C@H](O)CC(=NOCc4ccccc4)[C@H]3CC[C@H]2C(=O)N1C[C@@H]1CCCO1`: the z-score was 0.469 (inactive). On to `O=C1O[C@@H](c2ccccc2)[C@@H](c2ccccc2)N2[C@@H](c3ccc(OCCO)cc3)[C@]3(C(=O)Nc4ccc(C#CCCO)cc43)[C@@H](C(=O)N3CCCCCCC3)[C@H]12`, for which the z-score is 0.932 (inactive).

On to `CCCCc1nc2c(c3c1C[C@H](C)OC3)CN(CCC(C)C)CC2`, for which the z-score was 0.6 (inactive).

With `O=C1C2=CC[C@H]3C(=O)N(Cc4ccc5c(c4)OCO5)C(=O)[C@H]3[C@H]2[C@H](O)[C@@H]2O[C@H]12`, the z-score is -0.763 (inactive). Regarding `O=C1CCCC=C1C(O)CCOCc1ccccc1` (centres undefined), the z-score was -0.323 (inactive). In the case of `COCCCNC(=O)[C@]1(CCC(=O)OC(C)(C)C)N=C(c2ccc(OCCCO)cc2)O[C@@H]1c1ccccc1N=[N+]=[N-]`, the z-score was 0.576 (inactive). Consider `COC(=O)[C@@H]1CCCN1C(=O)[C@@H](C)CO`, for which the z-score is -1.14 (inactive). Take `COc1ccc([Si](C)(C)[C@H]2[C@H](CCO)O[C@@]3(C(=O)N(Cc4cccc(NC(=O)[C@H](C)O)c4)c4ccccc43)[C@@H]2C)cc1`: the z-score was -4.28 (inactive). For the molecule `CCOC(=O)CCN1C(=O)[C@H]2[C@H]3[C@H](O)[C@H](O)CC(=NOC[C@@H](O)COCc4ccco4)[C@@H]3CC[C@H]2C1=O`, the z-score was -0.397 (inactive). As for `CC(CCN1CCCCc2nc(C)c(C)cc21)=NOC(C)CN1CCCCc2nc(C)c(C)cc21` (centres undefined), the z-score was 0.661 (inactive). As for `COCCOC(=O)N1C(=O)[C@@]2(c3cc(C#CC4(O)CCCCCC4)ccc31)[C@H](c1ccc(OCCO)cc1)N1[C@H](c3ccccc3)[C@H](c3ccccc3)OC(=O)[C@H]1[C@@H]2C(=O)NC[C@H](O)c1ccccc1`, the z-score is 0.702 (inactive). The same measure, in the same setting: as for `CC(C)NC(=O)[C@@]1(C)c2ccccc2C(=O)N(Cc2cc(F)cc(C(F)(F)F)c2)[C@H]1c1ccc(CO)cc1`, the figure is 0.166 (inactive). On the same count and under the same terms, the value for `O=C1[C@H]2[C@H]3[C@H](O)[C@H](O)CC(=NO[C@@H]4O[C@H](CO)[C@@H](O)[C@H](O)[C@H]4O)[C@H]3CC[C@H]2C(=O)N1Cc1ccc2c(c1)OCO2` was 0.443 (inactive); that for `O=C1[C@H]2[C@H]3[C@H](O)[C@H](O)CC(=NOCc4ccccc4)[C@H]3CC[C@H]2C(=O)N1c1cccc(Oc2ccccc2)c1` was 0.188 (inactive); that for `C[C@H](c1ccccc1)N1C(=O)[C@H]2[C@@H]3C(=CC[C@H]2C1=O)C(=O)[C@H]1O[C@H]1[C@H]3O` was -2.16 (inactive). In the case of `Cc1cc2c(nc1C)CCCN2CC(C)ON=C1[C@H]2CCn3c(=O)n(-c4ccccc4)c(=O)n3[C@H]2[C@H](O)[C@@H]2O[C@H]12` (some centres undefined), the z-score was -0.702 (inactive). Same read-out and setting: as for `C#CCCCON=C1C[C@@H](O)[C@@H](O)[C@@H]2[C@@H]3C(=O)N([C@@H](C)c4ccccc4)C(=O)[C@@H]3CC[C@H]12`, the figure is -0.0314 (inactive); as for `CCOC(=O)[C@H](Cc1ccccc1)NC(=O)CCC1CC(OC(=O)NCc2ccc3c(c2)OCO3)CC2(CCCC(COC(=O)NCC(c3ccccc3)c3ccccc3)O2)O1` (some centres undefined), 0.174 (inactive); as for `COCCCNC(=O)[C@@]1(C)c2ccccc2C(=O)N(Cc2ccc(OC(F)(F)F)cc2)[C@H]1c1ccc(CO)cc1`, -0.903 (inactive). `CC(=O)O[C@H]1C2=C(C(=O)[C@@H]3O[C@@H]31)[C@H]1C(C)O[C@@H]2[C@@]23C(=O)[C@@H]4O[C@@H]4[C@@H](O)C2=CO[C@H](C)[C@@H]13` (some centres undefined): the z-score was 0.4 (inactive). Still for that read-out and setting: the value for `COCCOC(=O)N1C(=O)[C@@]2(c3cc(C#CCNC(N)=O)ccc31)[C@H](c1ccc(O)cc1)N1[C@H](c3ccccc3)[C@H](c3ccccc3)OC(=O)[C@H]1[C@@H]2C(=O)N1CCCCCCC1` was 0.215 (inactive); that for `CC(=O)OC[C@H]1O[C@H](CCON=C(C)CCC(=O)OC[C@H]2O[C@H](C#Cc3ccccc3)C=C[C@@H]2Oc2ccc(C)cc2)C=C[C@@H]1OC(C)=O` was 0.016 (inactive). `O=C1[C@H]2[C@H]3[C@H](O)[C@H](O)CC(=NOC[C@@H](O)COCc4ccco4)[C@H]3CC[C@H]2C(=O)N1c1cccc(Oc2ccccc2)c1`: the z-score is 0.26 (inactive). On the same count and under the same terms, as for `CC(C)(C)N1C(=O)[C@H]2[C@H]3[C@H](O)[C@H](O)CC(=NO[C@@H]4O[C@H](CO)[C@@H](O)[C@H](O)[C@H]4O)[C@@H]3CC[C@H]2C1=O`, the figure is -0.461 (inactive).
